Holding throughout (assay): NCI-60 one-dose screen, 48 h (100 = growth as untreated, 0 = no growth, -100 = all killed)
What all share (details): 10 µM unless noted

Experiment [1] relates to NCI-H23 lung.
The subject of experiment [2] is NCI-H226 lung.
Experiment [3] deals with NCI-H322M lung.
Experiment [4] concerns HOP-62 NSCLC.
The subject of experiment [5] is NCI-H460 lung.
Experiment [6] relates to HOP-92 NSCLC.
Experiment [7] deals with NCI-H522 lung.
Experiment [8] concerns A549/ATCC NSCLC.
Experiment [9] relates to 786-0 renal.
Experiment [10] deals with DU-145 prostate.
Experiment [11] relates to K-562 leukemia.
The subject of experiment [12] is MALME-3M melanoma.
In experiment [13] the test system is MDA-MB-231 breast.
In experiment [14] the test system is RXF 393 renal.
Experiment [15] concerns SF-268 CNS.
Experiment [16] concerns SF-295 CNS.
For experiment [17], the system named is SF-539 CNS.
The subject of experiment [18] is UACC-257 melanoma.
Experiment [19] concerns M14 melanoma.

Growth data for 8 compounds are collected here from PubChem BioAssay (NCI).

The panel holds about 83,000 compounds, 20% with a hit somewhere; the sample as a whole holds those more often.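 Each cell line was grown in a 96-well plate and treated with one concentration of compound for 48 hours. Values below 10 were considered active.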 Unmarked numbers belong to inactive results. Active and inactive are the calls of the source.

Take `COc1cc2c(cc1OC)-c1ccc3cc4c(cc3c1N(CCCN1CCCCC1)C2)OCO4`: the growth is 70.4% in experiment [1]; 75.8% in experiment [2]; 63.6% in [3]; 56% in experiment [4]; 29.1% in experiment [5]; 23.2% in [6]. The growth in experiment [7] is 41.6%; in [8], 49.5%; in experiment [9], 40.1%; in [10] it was 51.1%; in experiment [11] it was 16.9%; in experiment [12] it was 76.7%. In addition, the growth in experiment [13] is 34.4%; in experiment [14] it was 43.8%; in experiment [15], 44.8%; in experiment [16], 56.9%; in experiment [17] it was 61.7%; in experiment [18], 64.3%. Also, in experiment [19], the growth is 54%.
As to `COc1cc(-c2cccc([N+](=O)[O-])c2)c(-c2nc(-c3ccccc3)c(-c3ccccc3)n2C2CC2)cc1OC`, the growth is 68% in experiment [1]; 62.5% in [2]; 71.9% in [3]; 92.6% in experiment [4]; 55.5% in experiment [5]; 34.6% in experiment [6]. Also, the growth is 44% in [7]; 44.7% in experiment [8]; 73.3% in experiment [9]; 87.1% in [10]; 32.6% in [11]; 74.2% in experiment [12]. In addition, the growth in experiment [13] is 72.4%; in experiment [14], 69.1%; in [15], 77%; in [16] it was 42.7%; in experiment [17], 88.5%; in [18] it was 56.8%. For the same compound, the growth in [19] is 40%.
As for `CCCCCCCC/C=C/CCCCCCCC1=NCC[N+]1(CCO)CCO`, the growth is 67.9% in experiment [1]; 71.1% in [2]; 83.8% in experiment [3]; 74.8% in experiment [4]; 42.7% in experiment [5]; 46.4% in experiment [6]. Moreover, the growth was 29% in experiment [7]; 81.9% in [8]; 72.3% in experiment [9]; 78.9% in experiment [10]; 32.7% in experiment [11]; 96.2% in [12]. Further, the growth is 56.6% in experiment [13]; 50.1% in [14]; 75.2% in experiment [15]; 79.6% in experiment [16]; 90.3% in experiment [17]; 104% in experiment [18]. The growth in experiment [19] was 71.4%.
Turning to `O=C(c1ccccc1)c1ccc(N2C(=O)C3C4c5ccccc5C(/C=C/C(=O)c5ccccn5)(c5ccccc54)C3C2=O)cc1` (configuration not stated), the growth in [1] is 14.2%; in [2], 12.7%; in [3], 74.9%; in [4], 24.3%; in experiment [5], 6.4% (active); in experiment [6] it was 55.6%. In addition, the growth in experiment [7] is 30.6%; in experiment [8], 44.3%; in experiment [9], 2.11% (active); in experiment [10], 21.4%; in experiment [11] it was 15.9%; in experiment [12], -18.2% (active). For the same compound, the growth in experiment [13] is -8.96% (active); in [14], -48.5% (active); in experiment [15], 43.4%; in [16], 10.8%; in experiment [17] it was -10.9% (active); in [18], 43.6%. In addition, the growth in experiment [19] is 21.3%.
Take `CCNCCNc1cc(-c2cccc(C(F)(F)F)c2)c(C#N)c2nc3ccccc3n12`: the growth in experiment [1] is -57.6% (active); in experiment [2], -67.2% (active); in [3], -63.1% (active); in experiment [4] it was -75.1% (active); in experiment [5], -70.4% (active); in [6] it was -58.1% (active). For the same compound, the growth is -71.3% (active) in experiment [7]; -91.9% (active) in experiment [8]; -88% (active) in experiment [9]; -74.9% (active) in experiment [10]; -65.8% (active) in experiment [11]; -77.3% (active) in experiment [12]. Besides, the growth in experiment [13] is -66.2% (active); in [14] it was -85.6% (active); in [15], -73.8% (active); in experiment [16], -82.3% (active); in experiment [17] it was -88.7% (active); in experiment [18], -84.4% (active). For the same compound, in [19], the growth is -89.3% (active).
Turning to `CN(C)c1ccc(/C=N/NC(=O)COc2cc(=O)n(C)c3ccccc23)cc1`, the growth in experiment [1] was 93.5%; in [2], 105%; in experiment [3] it was 105%; in experiment [4] it was 95.7%; in experiment [5], 110%; in [6] it was 93.5%. Also, the growth was 96.7% in experiment [7]; 110% in [8]; 105% in [9]; 110% in experiment [10]; 103% in experiment [11]; 98.4% in experiment [12]. Moreover, the growth is 97.1% in experiment [13]; 93.4% in [14]; 105% in [15]; 102% in experiment [16]; 100% in experiment [17]; 112% in experiment [18]. The growth in experiment [19] was 101%.
For the compound `O=C(CC12CC3CC(CC(C3)C1)C2)NCCOCCOCCNC(=O)c1cc2c(o1)C(=O)c1ccccc1C2=O`, the growth in experiment [1] is -52.9% (active); in experiment [2] it was -71.7% (active); in experiment [3] it was -90.2% (active); in experiment [4] it was -58.3% (active); in experiment [5] it was -72.6% (active); in [6], -8.25% (active). The growth was -49.5% (active) in [7]; -61.7% (active) in experiment [8]; -29.1% (active) in experiment [9]; -95.7% (active) in experiment [10]; 1.74% (active) in experiment [11]; -97.1% (active) in experiment [12]. In addition, the growth in experiment [13] is -9.38% (active); in experiment [14], -92.3% (active); in [15], -16.4% (active); in [16], -94.2% (active); in experiment [17] it was -96.1% (active); in experiment [18], -95.3% (active). For the same compound, the growth in [19] is -73.6% (active).
For `CNC(=O)c1cc(Oc2ccc3nc(NC(=O)Nc4cc(C(F)(F)F)cc(C(F)(F)F)c4)sc3c2)ccn1`, the growth in experiment [1] was -67.9% (active); in experiment [2], -13.7% (active); in experiment [3], -46.6% (active); in experiment [4] it was -70.5% (active); in experiment [5], -57.5% (active); in experiment [6], -54.6% (active). Also, the growth is -71.9% (active) in experiment [7]; -71.4% (active) in experiment [8]; -64% (active) in [9]; -39.6% (active) in experiment [10]; -2.97% (active) in [11]; -57.5% (active) in experiment [12]. For the same compound, the growth is -53.1% (active) in [13]; -24.5% (active) in experiment [14]; -25.6% (active) in experiment [15]; -81.9% (active) in experiment [16]; -80% (active) in [17]; -50.8% (active) in [18]. Further, the growth in [19] was -39% (active).
